Results taken from PubChem BioAssay AID686978 (National Center for Advancing Translational Sciences (NCATS), 2013).
The campaign covered roughly 420,000 compounds. About 64,000 (15%) were called active. Not shown: some 27% with an inconclusive outcome. Calls come from the whole dose curve; as a rule, active = well fitted inhibition curve with a large enough effect; inconclusive = small, poorly fitted or top-dose-only effect; inactive = flat fitted curve, though single readings scatter. Only a sample is shown.

assay: qHTS for Inhibitors of human tyrosyl-DNA phosphodiesterase 1 (TDP1): qHTS in cells in absence of CPT; settings: DT40 Tdp1-/- hTDP1 cells, no CPT, ATP luminescence, 48 h; activity change, negative = growth inhibition: at 46.2 µM (top of the series); note: nearly all actives have a fitted effect of over 55% in size
Outline: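 Seeded 400 DT40-hTDP1 cells/well (vehicle DMSO, no 20 nM CPT); pinned compounds; ≥48 hr at 37 °C; CellTiter-Glo luminescence as viability measure.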
% is set by controls: 0 for no effect and ±100 for the full control effect; potency is the fitted concentration of half-maximal effect.

Row | Structure (SMILES) | activity change, negative = growth inhibition | Potency
1 | O=C(NCc1ccco1)c1nc2ncccn2n1 | -9.65% (inactive) | 
2 | O=C(c1ccco1)N1CCN(CC(=O)N(C2CCCCC2)C2CCS(=O)(=O)C2)CC1 (configuration not stated) | -0.389% (inactive) | 
3 | CCOC(=O)c1cc(-c2ccc(F)cc2)n(CC(=O)NCc2ccccn2)c1C | -1.43% (inactive) | 
4 | Cc1ccc(C)c(S(=O)(=O)n2cnc3ccccc32)c1 | 5.49% (inactive) | 
5 | CCOc1ccc(C(=O)Nc2ccncc2)cc1 |  | 18.4 µM (active)
6 | Cc1ccc(NC(=O)c2csc3c2CCCC3)cc1 | -10.6% (inactive) | 
7 | COc1ccc(C(C#N)N2N=C(C)CC2(C)C)cc1 (configuration not stated) | -4.56% (inactive) | 
8 | CCCN1C(=O)C(NS(=O)(=O)c2ccc(N)cc2)(C(F)(F)F)C(C(=O)OC)=C1C (configuration not stated) | 0.164% (inactive) | 
9 | CC(C)CC(=O)c1c[nH]c(C(=O)NCc2ccccc2)c1 | -0.735% (inactive) | 
10 | Cc1cccc(N2C(=O)c3ccc(C(=O)Nc4cccc(C(=O)O)c4)cc3C2=O)c1 | -29.4% (inactive) | 
11 | S=c1[nH]nc(-c2ccncc2)n1/N=C/c1ccccc1Cl | -7.12% (inactive) | 
12 | Cc1ccc(-c2noc(-c3nnn(-c4cccc(C(F)(F)F)c4)c3N)n2)cc1 | 4.08% (inactive) | 
13 | COc1ccc(N2CCC(N3CCN(C)C(CCO)C3)CC2)cc1 (configuration not stated) | 25.1% (inactive) | 
14 | CN1CCc2ccccc2C1Cc1ccccc1NC(=O)c1sc2ccccc2c1Cl (configuration not stated) |  | 6.51 µM (active)
15 | O=C(COC(=O)c1ncc(Cl)c(Cl)c1Cl)NCc1ccccc1 | 2.04% (inactive) | 
16 | C/C(=N\NS(=O)(=O)c1cccc([N+](=O)[O-])c1)c1cc2ccccc2o1 | -20.6% (inactive) | 
17 | O=C(Nc1ccc(CSc2ccccc2)cc1)c1ccc(CN2CCOCC2)cc1 | 1.03% (inactive) | 
18 | N#Cc1c(NCCO)ccc([N+](=O)[O-])c1NCCO | 0.687% (inactive) | 
19 | CC(C)NC(=O)CCCn1c(=S)[nH]c2cc3c(cc2c1=O)OCO3 | -20.5% (inactive) | 
20 | CC(C)Cn1c(CCC(=O)O)ccc1-c1cccs1 | -11.6% (inactive) | 
21 | C[C@H](NC(=O)c1nc[nH]c1C(=O)NCC(=O)OC(C)(C)C)c1ccccc1 | -8.32% (inactive) | 
22 | Cc1ccc(-c2nnc(SCC(=O)N/N=C/c3cccs3)n2-c2ccc(C)cc2)cc1 |  | 14.6 µM (active)
23 | O=C(NC1CCN(Cc2ccccc2)CC1)c1ccccc1F | -1.29% (inactive) | 
24 | COc1cc(Cl)c(NC(=O)C(NS(=O)(=O)c2cccs2)C(C)C)c(OC)c1 (configuration not stated) | -19.6% (inactive) | 
25 | Cc1cc(C)cc(OCC(=O)OCC(=O)NC2CCCC2)c1 | -7.14% (inactive) | 
26 | CCC(C)NC(=O)/C=C/c1ccc(S(=O)(=O)NCc2ccco2)cc1 (configuration not stated) | -2.93% (inactive) | 

Row | Structure (SMILES) | activity change, negative = growth inhibition | Potency
27 | CCOc1ccccc1NC(=O)C1CCCN(C(=O)Nc2ccccc2)C1 (configuration not stated) | -0.555% (inactive) | 
28 | COc1ncnc2c1N=C1CC(C)(C)CC(N)=C1S2 | -20% (inactive) | 
29 | Cc1ccsc1CN(C(=O)c1oc2ccc(Br)cc2c1C)C1CCS(=O)(=O)C1 (configuration not stated) |  | 6.51 µM (active)
30 | CC1=C/C(=N\OS(=O)(=O)c2ccccc2)C=CC1=O |  | 1 µM (active)
31 | COc1cccc(Nc2nc3ccccc3c3nncn23)c1 |  | 25.9 µM (active)
32 | Oc1ccc(/C=N/NC2=NCCCCC2)c(O)c1 | 4.82% (inactive) | 
33 | COc1ccc2c(c1)CCCO[C@]21O[C@H](CCO)C[C@H](O)[C@H]1O | -4.91% (inactive) | 
34 | COc1ccc(NC(=O)C2COc3ccccc3O2)cc1 (configuration not stated) | -5.89% (inactive) | 
35 | O=C(N/N=C/c1ccc([N+](=O)[O-])o1)c1cn(-c2ccccc2)nc1-c1ccc(F)cc1 |  | 5.8 µM (active)
36 | Cc1cc(-c2ccc(C)c(S(=O)(=O)Nc3ccc(S(N)(=O)=O)cc3)c2)on1 | 1.72% (inactive) | 
37 | CCN(CC)CCN(C(=O)c1cc(Cl)sc1Cl)c1nc2cc3c(cc2s1)OCO3 | -28.6% (inactive) | 
38 | O=C(NCc1ccccc1Cl)C1CCCN1S(=O)(=O)c1ccc(F)cc1 (configuration not stated) | -28.8% (inactive) | 
39 | Cc1cc(S(=O)(=O)NCc2ccccn2)c(Cl)cc1Cl | -22.2% (inactive) | 
40 | C=C1c2cc(CC)ccc2NC(=O)N1c1ccc(C)cc1 | -12.5% (inactive) | 
41 | Cc1cc2nc(SCCN3CCOCC3)[nH]c2cc1C | -12.7% (inactive) | 
42 | CCN(CC)CCNC(=O)C1c2ccccc2C(=O)N(C)C1c1cn(C)c2ccccc12 (configuration not stated) | -1.64% (inactive) | 
43 | CC(C)(C)S(=O)(=O)c1ccccc1-c1noc(-c2ccccc2)c1C(N)=O | 4.59% (inactive) | 
44 | Cc1cccc(NC(=O)CSCC(=O)Nc2nnc(C3CC3)s2)c1 | 5.18% (inactive) | 
45 | COC(=O)c1ccccc1NC(=O)c1ccccc1NS(C)(=O)=O | -25.9% (inactive) | 
46 | Cc1ccc(NC(=S)N/N=C2/CCCc3c(C)cc(C)cc32)cc1 | -5.78% (inactive) | 
47 | Cn1nnnc1SCC(=O)Nc1sccc1C(N)=O | -0.145% (inactive) | 
48 | O=C(Nc1cccc(C(F)(F)F)c1)c1cc(Br)cc(Br)c1O |  | 13.3 µM (active)
49 | COc1ccc(NC(=O)NC(C)c2c(-n3cccc3)sc(C)c2C)cc1OC (configuration not stated) |  | 16.4 µM (active)
50 | Cc1ccc(C(=O)CSc2ccccc2C(=O)O)cc1 | 4.44% (inactive) | 
51 | CC(C)(C)n1nnnc1C(c1ccc(Cl)cc1)N1CCSCC1 (configuration not stated) | -23% (inactive) | 
52 | Cc1ccc(C)c(N2CCN(C(=O)CCCCn3c(=O)[nH]c4ccccc4c3=O)CC2)c1 |  | 20.6 µM (active)
